The campaign covered roughly 5,500 compounds. About 2,000 (36%) were called active. Not shown: some 18% with an inconclusive outcome. Some of the results follow. Unmarked numbers belong to inactive results. Cut-off read from the data, not from the text of the source: active = normalized growth mostly below about 0.91 (no sharp cut-off); inconclusive = no clear call, values can overlap the other calls; inactive = mostly above about 0.92.
Test: chemical genetic growth profiling, strain panel (AID 1159580);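 note: tested at 20 µM; growth read once vehicle control cultures reached saturation at 30 °C; 1 = growth at the plate median or of vehicle wells; lower values mean less growth of the strain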
Settings: growth OD

Q: Which normalized growth (S. cerevisiae deletion strains, locus YJL187C, strain SWE1 (second series), stronger effect = lower value) does the source give for `O=C(O[C@@H]1Cc2c(O)cc(O)cc2O[C@@H]1c1cc(O)c(O)c(O)c1-c1c([C@H]2Oc3cc(O)cc(O)c3C[C@H]2O)cc(O)c(O)c1O)c1cc(O)c(O)c(O)c1` here?
A: Its normalized growth is 0.0786 (active).

Q: And the normalized growth (S. cerevisiae deletion strains, locus YJL187C, strain SWE1, stronger effect = lower value)?
A: The normalized growth was 0.981.

Q: And the normalized growth (S. cerevisiae deletion strains, locus YKL009W, strain mrt4, stronger effect = lower value)?
A: The normalized growth was 1.08.

Q: And the normalized growth (S. cerevisiae deletion strains, locus YKL068W, stronger effect = lower value)?
A: The normalized growth was 1.03.

Q: What about the normalized growth (S. cerevisiae deletion strains, locus YKL085W, strain MDH1 (second series), stronger effect = lower value) of the same compound?
A: Its normalized growth is 0.994.

Q: And the normalized growth (S. cerevisiae deletion strains, locus YKL085W, strain MDH1, stronger effect = lower value)?
A: The normalized growth was 0.994.

Q: And the normalized growth (S. cerevisiae deletion strains, locus YKL160W, strain elf1, stronger effect = lower value)?
A: Its normalized growth is 0.968.

Q: What about the normalized growth (S. cerevisiae deletion strains, locus YKL190W, strain CNB1, stronger effect = lower value) of the same compound?
A: The normalized growth was 0.0679 (active).

Q: What about the normalized growth (S. cerevisiae deletion strains, locus YKR001C, strain vps1, stronger effect = lower value) of the same compound?
A: The normalized growth was 0.487 (active).

Q: What about the normalized growth (S. cerevisiae deletion strains, locus YKR026C, strain gcn3, stronger effect = lower value) of the same compound?
A: Its normalized growth is 1.03.

Q: What about the normalized growth (S. cerevisiae deletion strains, locus YKR091W, strain srl3, stronger effect = lower value) of the same compound?
A: Its normalized growth is 1.02.

Q: And the normalized growth (S. cerevisiae deletion strains, locus YLL001W, strain dnm1, stronger effect = lower value)?
A: The normalized growth was 0.986.

Q: And the normalized growth (S. cerevisiae deletion strains, locus YLL026W, stronger effect = lower value)?
A: Its normalized growth is 1.03.

Q: And the normalized growth (S. cerevisiae deletion strains, locus YLL041C, strain sdh2, stronger effect = lower value)?
A: The normalized growth was 1.04.

Q: What about the normalized growth (S. cerevisiae deletion strains, locus YLR027C, strain aat2, stronger effect = lower value) of the same compound?
A: The normalized growth was 1.

Q: What about the normalized growth (S. cerevisiae deletion strains, locus YLR039C, strain RIC1, stronger effect = lower value) of the same compound?
A: The normalized growth was 0.136 (active).

Q: And the normalized growth (S. cerevisiae deletion strains, locus YLR058C, strain SHM2, stronger effect = lower value)?
A: The normalized growth was 0.0917 (active).

Q: And the normalized growth (S. cerevisiae deletion strains, locus YLR102C, strain apc9, stronger effect = lower value)?
A: Its normalized growth is 0.885 (active).

Q: What about the normalized growth (S. cerevisiae deletion strains, locus YLR221C, strain rsa3, stronger effect = lower value) of the same compound?
A: The normalized growth was 0.989.

Q: What about the normalized growth (S. cerevisiae deletion strains, locus YLR258W, strain gsy2, stronger effect = lower value) of the same compound?
A: The normalized growth was 1.02.

Q: And the normalized growth (S. cerevisiae deletion strains, locus YLR262C, strain YPT6 (second series), stronger effect = lower value)?
A: Its normalized growth is 0.89.

Q: What about the normalized growth (S. cerevisiae deletion strains, locus YLR262C, strain YPT6, stronger effect = lower value) of the same compound?
A: Its normalized growth is 0.222 (active).

Q: And the normalized growth (S. cerevisiae deletion strains, locus YLR268W, strain sec22, stronger effect = lower value)?
A: Its normalized growth is 0.225 (active).

Q: What about the normalized growth (S. cerevisiae deletion strains, locus YLR320W, strain mms22, stronger effect = lower value) of the same compound?
A: Its normalized growth is 1.01.

Q: What about the normalized growth (S. cerevisiae deletion strains, locus YLR330W, strain CHS5, stronger effect = lower value) of the same compound?
A: The normalized growth was 0.488 (active).

Q: What about the normalized growth (S. cerevisiae deletion strains, locus YLR342W, strain FKS1, stronger effect = lower value) of the same compound?
A: The normalized growth was 0.957.

Q: What about the normalized growth (S. cerevisiae deletion strains, locus YLR357W, strain rsc2, stronger effect = lower value) of the same compound?
A: Its normalized growth is 0.9.

Q: And the normalized growth (S. cerevisiae deletion strains, locus YLR370C, strain arc18, stronger effect = lower value)?
A: Its normalized growth is 1.

Q: What about the normalized growth (S. cerevisiae deletion strains, locus YLR371W, strain rom2, stronger effect = lower value) of the same compound?
A: The normalized growth was 0.667 (active).

Q: What about the normalized growth (S. cerevisiae deletion strains, locus YLR384C, strain iki3, stronger effect = lower value) of the same compound?
A: The normalized growth was 1.02.

Q: And the normalized growth (S. cerevisiae deletion strains, locus YLR418C, strain cdc73, stronger effect = lower value)?
A: Its normalized growth is 0.238 (active).

Q: And the normalized growth (S. cerevisiae deletion strains, locus YML016C, strain PPZ1, stronger effect = lower value)?
A: Its normalized growth is 0.0734 (active).

Q: And the normalized growth (S. cerevisiae deletion strains, locus YML032C, strain rad52, stronger effect = lower value)?
A: The normalized growth was 0.808 (active).

Q: What about the normalized growth (S. cerevisiae deletion strains, locus YML120C, strain ndi1, stronger effect = lower value) of the same compound?
A: The normalized growth was 1.

Q: What about the normalized growth (S. cerevisiae deletion strains, locus YML124C, strain tub3, stronger effect = lower value) of the same compound?
A: The normalized growth was 0.733 (active).

Q: What about the normalized growth (S. cerevisiae deletion strains, locus YMR058W, strain fet3, stronger effect = lower value) of the same compound?
A: Its normalized growth is 0.455 (active).

Q: What about the normalized growth (S. cerevisiae deletion strains, locus YMR078C, strain ctf18, stronger effect = lower value) of the same compound?
A: The normalized growth was 0.927.

Q: What about the normalized growth (S. cerevisiae deletion strains, locus YMR125W, strain sto1, stronger effect = lower value) of the same compound?
A: The normalized growth was 1.04.

Q: And the normalized growth (S. cerevisiae deletion strains, locus YMR129W, stronger effect = lower value)?
A: Its normalized growth is 1.02.

Q: What about the normalized growth (S. cerevisiae deletion strains, locus YMR205C, strain PFK2, stronger effect = lower value) of the same compound?
A: The normalized growth was 0.978.

Q: And the normalized growth (S. cerevisiae deletion strains, locus YMR223W, strain ubp8, stronger effect = lower value)?
A: Its normalized growth is 0.571 (active).

Q: And the normalized growth (S. cerevisiae deletion strains, locus YMR231W, strain pep5, stronger effect = lower value)?
A: Its normalized growth is 0.942.

Q: What about the normalized growth (S. cerevisiae deletion strains, locus YMR263W, strain SAP30, stronger effect = lower value) of the same compound?
A: The normalized growth was 0.386 (active).

Q: What about the normalized growth (S. cerevisiae deletion strains, locus YMR307W, strain GAS1, stronger effect = lower value) of the same compound?
A: Its normalized growth is 0.343 (active).

Q: What about the normalized growth (S. cerevisiae deletion strains, locus YNL067W, strain RPL9B, stronger effect = lower value) of the same compound?
A: The normalized growth was 0.138 (active).

Q: What about the normalized growth (S. cerevisiae deletion strains, locus YNL071W, strain lat1, stronger effect = lower value) of the same compound?
A: Its normalized growth is 1.02.

Q: And the normalized growth (S. cerevisiae deletion strains, locus YNL128W, strain TEP1, stronger effect = lower value)?
A: The normalized growth was 0.0913 (active).

Q: And the normalized growth (S. cerevisiae deletion strains, locus YNL153C, strain GIM3, stronger effect = lower value)?
A: Its normalized growth is 0.201 (active).

Q: And the normalized growth (S. cerevisiae deletion strains, locus YNL209W, strain ssb2, stronger effect = lower value)?
A: Its normalized growth is 0.822 (active).

Q: And the normalized growth (S. cerevisiae deletion strains, locus YNL233W, strain BNI4, stronger effect = lower value)?
A: Its normalized growth is 0.299 (active).

Q: What about the normalized growth (S. cerevisiae deletion strains, locus YNL248C, strain rpa49, stronger effect = lower value) of the same compound?
A: Its normalized growth is 1.02.

Q: What about the normalized growth (S. cerevisiae deletion strains, locus YNL250W, strain rad50, stronger effect = lower value) of the same compound?
A: Its normalized growth is 0.963.

Q: What about the normalized growth (S. cerevisiae deletion strains, locus YNL271C, strain bni1, stronger effect = lower value) of the same compound?
A: Its normalized growth is 0.974.

Q: What about the normalized growth (S. cerevisiae deletion strains, locus YNL298W, strain CLA4, stronger effect = lower value) of the same compound?
A: Its normalized growth is 1.

Q: What about the normalized growth (S. cerevisiae deletion strains, locus YNL307C, strain MCK1, stronger effect = lower value) of the same compound?
A: Its normalized growth is 0.831 (active).

Q: What about the normalized growth (S. cerevisiae deletion strains, locus YNL322C, strain KRE1 (second series), stronger effect = lower value) of the same compound?
A: Its normalized growth is 1.03.

Q: What about the normalized growth (S. cerevisiae deletion strains, locus YNR049C, strain mso1, stronger effect = lower value) of the same compound?
A: Its normalized growth is 1.03.

Q: And the normalized growth (S. cerevisiae deletion strains, locus YNR052C, strain pop2, stronger effect = lower value)?
A: The normalized growth was 0.246 (active).

Q: And the normalized growth (S. cerevisiae deletion strains, locus YOL006C, strain TOP1, stronger effect = lower value)?
A: The normalized growth was 0.168 (active).

Q: What about the normalized growth (S. cerevisiae deletion strains, locus YOL012C, strain htz1) of the same compound?
A: Its normalized growth is 0.228.

Q: And the normalized growth (S. cerevisiae deletion strains, locus YOL147C, strain pex11, stronger effect = lower value)?
A: Its normalized growth is 0.662 (active).

Q: And the normalized growth (S. cerevisiae deletion strains, locus YOR001W, strain rrp6, stronger effect = lower value)?
A: Its normalized growth is 0.981.

Q: And the normalized growth (S. cerevisiae deletion strains, locus YOR061W, strain CKA2, stronger effect = lower value)?
A: The normalized growth was 0.163 (active).

Q: What about the normalized growth (S. cerevisiae deletion strains, locus YOR069W, strain VPS5, stronger effect = lower value) of the same compound?
A: Its normalized growth is 0.128 (active).

Q: And the normalized growth (S. cerevisiae deletion strains, locus YOR070C, strain gyp1, stronger effect = lower value)?
A: Its normalized growth is 0.972.

Q: And the normalized growth (S. cerevisiae deletion strains, locus YOR080W, strain dia2, stronger effect = lower value)?
A: Its normalized growth is 1.02.

Q: What about the normalized growth (S. cerevisiae deletion strains, locus YOR083W, strain WHI5, stronger effect = lower value) of the same compound?
A: Its normalized growth is 0.937.

Q: And the normalized growth (S. cerevisiae deletion strains, locus YOR106W, strain vam3, stronger effect = lower value)?
A: Its normalized growth is 0.817 (active).

Q: What about the normalized growth (S. cerevisiae deletion strains, locus YOR136W, strain idh2, stronger effect = lower value) of the same compound?
A: Its normalized growth is 0.645 (active).

Q: What about the normalized growth (S. cerevisiae deletion strains, locus YOR144C, strain elg1, stronger effect = lower value) of the same compound?
A: The normalized growth was 0.774 (active).

Q: And the normalized growth (S. cerevisiae deletion strains, locus YOR184W, strain ser1, stronger effect = lower value)?
A: Its normalized growth is 0.346 (active).

Q: And the normalized growth (S. cerevisiae deletion strains, locus YOR265W, strain rbl2, stronger effect = lower value)?
A: Its normalized growth is 0.984.

Q: And the normalized growth (S. cerevisiae deletion strains, locus YOR270C, strain vph1, stronger effect = lower value)?
A: Its normalized growth is 0.977.

Q: What about the normalized growth (S. cerevisiae deletion strains, locus YOR290C, strain snf2, stronger effect = lower value) of the same compound?
A: The normalized growth was 0.989.

Q: And the normalized growth (S. cerevisiae deletion strains, locus YOR316C, strain cot1, stronger effect = lower value)?
A: The normalized growth was 0.863 (active).

Q: And the normalized growth (S. cerevisiae deletion strains, locus YPL051W, strain arl3, stronger effect = lower value)?
A: Its normalized growth is 0.822 (active).

Q: What about the normalized growth (S. cerevisiae deletion strains, locus YPL078C, strain atp4, stronger effect = lower value) of the same compound?
A: The normalized growth was 0.99.

Q: And the normalized growth (S. cerevisiae deletion strains, locus YPL106C, strain sse1, stronger effect = lower value)?
A: The normalized growth was 0.941.

Q: What about the normalized growth (S. cerevisiae deletion strains, locus YPL240C, strain hsp82, stronger effect = lower value) of the same compound?
A: Its normalized growth is 1.

Q: What about the normalized growth (S. cerevisiae deletion strains, locus YPR119W, strain clb2, stronger effect = lower value) of the same compound?
A: Its normalized growth is 0.981.

Q: What about the normalized growth (S. cerevisiae deletion strains, locus YPR141C, strain kar3, stronger effect = lower value) of the same compound?
A: The normalized growth was 0.988.

Q: What about the normalized growth (S. cerevisiae deletion strains, locus YPR163C, strain tif3, stronger effect = lower value) of the same compound?
A: The normalized growth was 0.756 (active).

Q: What about the normalized growth (S. cerevisiae deletion strains, locus YPR167C, strain met16, stronger effect = lower value) of the same compound?
A: The normalized growth was 0.785 (active).

Q: And the normalized growth (S. cerevisiae deletion strains, strain wtn01, stronger effect = lower value)?
A: The normalized growth was 0.335 (active).

Q: And the normalized growth (S. cerevisiae strains, strain wild type, stronger effect = lower value)?
A: Its normalized growth is 0.0644 (active).

Reference: PubChem BioAssay AID1159580 (chemical genetic matrix, 2015)
